Values joined by “and” are separate entries in the source; they are usually repeats but may differ in a detail not shown here. Identical values can stand only once. About 79,000 compounds went through this panel and 15% of them were active in at least one assay; those are over-represented in the sample as a whole. No stated cut-off is given here; in the data, active means growth inhibition above about 70%; inactive means the rest. Where a SMILES comes first, the peptide text is derived from it. [ ]: non-standard residue; d: D form. ξ: configuration not given here. ξF = NC(Cc1ccccc1)C(=O)O
How the values were obtained:
[1] = NCI Yeast Anticancer Drug Screen. Data for the rad50 strain (AID 155);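 further: 0% = growth of vehicle-only cultures of the same strain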; settings: S. cerevisiae rad50 strain growth inhibition; at 50.0 µM; hits give high values
Method in brief: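 Readout: growth inhibition relative to vehicle-treated cultures. Compound exposure was carried out in a genetically defined yeast strain deficient in DNA damage repair.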

[2] = NCI Yeast Anticancer Drug Screen. Data for the mec2-1 strain (AID 157); settings: S. cerevisiae mec2-1 strain, at 50.0 µM, hits give high values
Method in brief: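 Readout is yeast growth inhibition, normalised to vehicle-treated controls, in the mec2-1 strain exposed to compound.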

[3] = NCI Yeast Anticancer Drug Screen. Data for the sgs1 mgt1 strain (AID 161);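 further: 0% = growth of cultures given vehicle only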; settings: S. cerevisiae sgs1 mgt1 strain, at 50.0 µM, hits give high values
Method in brief: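 This yeast growth screen uses a strain with defined DNA-repair lesions; compound-treated growth is compared with vehicle-treated growth.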

[4] = NCI Yeast Anticancer Drug Screen. Data for the cln2 rad14 strain (AID 165);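 further: 0% = growth equal to vehicle treated cultures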; settings: S. cerevisiae cln2 rad14 strain, at 50.0 µM, hits give high values
Method in brief: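 Relative to vehicle controls, growth inhibition of compound-treated cln2 rad14 yeast was recorded.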

[5] = NCI Yeast Anticancer Drug Screen. Data for the bub3 strain (AID 167); settings: S. cerevisiae bub3 mutant strain, at 50.0 µM, hits give high values
Method in brief: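 Readout: yeast growth inhibition, expressed relative to vehicle-only wells. The test organism is a mutant strain from a panel with lesions in DNA repair or checkpoint genes.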

[6] = NCI Yeast Anticancer Drug Screen. Data for the mlh1 rad18 strain (AID 175); settings: S. cerevisiae mlh1 rad18 strain growth inhibition; at 50.0 µM; hits give high values
Method in brief: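 Test agents were incubated with a yeast strain of defined genotype (DNA damage repair defect). Inhibition of growth was derived by comparison with vehicle-exposed cultures.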

Measured: growth inhibition

Cc1[nH]n(-c2ccc(S(=O)(=O)O)cc2)c(=O)c1N=Nc1ccccc1
inactive: [1] -0.4% and -2.2% | [2] 6.55% and -21.9% | [3] -10% and 2.1% | [4] 0.95% and 8.8% | [5] 10.8% and 4.1% | [6] -0.6% and 15.1%

CC(=O)c1c(O)c(C)c(O)c2c1OC1=CC(=O)C(C(C)=O)C(=O)C12C (stereo unspecified)
inactive: [1] 30.6% and 28.6% and -0.1% | [2] 21% and 17.2% and -20.2% | [3] 28.4% and 23.8% and -25.1% | [4] 37% and 23.2% and -19.4% | [5] 30.4% and 24.9% and 12.6% | [6] 23.9% and 31.6% and -25.6%

O=[N+]([O-])c1cc(S(=O)(=O)O)ccc1Cl
inactive: [1] -9.65% and 14.6% | [2] 3.25% and -1.15% | [3] -9.3% and -7.65% | [4] 9.2% and 12.7% | [5] 0.1% and 6.25% | [6] 15.2% and 14.8%

NCC(=O)NC(Cc1ccccc1)C(=O)O (stereo unspecified) (H-Gly-[ξF]-OH)
inactive: [1] -28.9% and -14.6% | [2] -14.6% and -12.2% | [3] -1% and -20.6% | [4] -3.9% and -2.65% | [5] -8.25% and -10% | [6] -3.75% and -13.3%

CCOC(=O)C(OC1OC(C(=O)OC)C(OC(C)=O)C(OC(C)=O)C1OC(C)=O)c1ccccc1 (stereo unspecified)
inactive: [1] -10.2% and -20.9% | [2] -5.7% and -8.3% | [3] -13.2% and -11.8% | [4] 0.5% and -29.8% | [5] -6.85% and -17.8% | [6] -33.1% and -35.5%

Cc1ccc(NC2=CC(=O)C(=O)c3ccccc32)cc1
inactive: [1] 30% and 22.6% and 45.2% | [2] 40.7% and 36% and 14.1% | [3] 25% and 26.8% and 32.3% | [4] 5.55% and 8.9% and 30.9% | [5] 25.1% and 26.9% and 54.6% | [6] 15.4% and 60.9% and 33.4%

OC1C(O)C2(c3ccccc3)OC1(c1ccccc1)c1ccccc12 (stereo unspecified)
inactive: [1] 13.2% and 7.35% | [2] -5.9% and -2.35% | [3] -5.8% and -5.6% | [4] 4.35% and 2% | [5] -0.25% and -1% | [6] -13.5% and -9.9%

OC1C2COC(O2)C(O)C1O (stereo unspecified)
inactive: [1] -0.4% and -29.9% | [2] -5.45% and -7.65% | [3] 7.4% and -6.7% | [4] -16.2% and -35% | [5] -1.5% and 5.9% | [6] 7.05% and -18.7%

O=C1CC2(CC=CCC23OCCO3)CC(CI)O1 (stereo unspecified)
inactive: [1] -14.1% and 7.75% | [2] -8.25% and -1.25% | [3] 3.1% and 24.8% | [4] 5.9% and 5.1% | [5] -10.2% and 10.9% | [6] 10.7% and 9.55%

CCCSc1nc(COC(=O)NC)c(COC(=O)NC)n1C
inactive: [1] -5.1% and -10% | [2] -25.1% and 2% | [3] -5.8% and -9.1% | [4] -12% and 2.95% | [5] -5.1% and -2% | [6] -20.4% and 4.85%

O=[N+]([O-])c1ccc(Cc2ccccc2)cc1
inactive: [1] -2.8% and -37.1% | [2] -32.1% and -23.9% | [3] 7.7% and -11.6% | [4] 3.2% and -9.15% | [5] 13.8% and -11.9% | [6] -30.9% and -14.7%

O=C(O)/C=C/C=C/C(=O)O
inactive: [1] -5.1% and 14.2% | [2] -4.45% and -10.2% | [3] -3.8% and -1.95% | [4] 7.8% and -17.9% | [5] -0.8% and -14.6% | [6] -10.6% and 2.75%

C1OC2COCOC2C2OCOCC2O1 (stereo unspecified)
inactive: [1] -22.8% and -3% | [2] -17.2% and -9.95% | [3] -17.4% and -7.85% | [4] -33.5% and -14.5% | [5] -13.3% and 0.85% | [6] -4.45% and -4.65%

Nc1c(O)nc[nH]c1=O
inactive: [1] 3.5% and -8.25% | [2] -5.15% and -3.15% | [3] -9% and -8.55% | [4] -1.55% and -39.1% | [5] 4.8% and -10.2% | [6] -16.6% and -8.95%

CCCCOc1ccc2nc3cc(Cl)ccc3c(Cl)c2n1
inactive: [1] 1.85% and -16.5% | [2] -10.8% and -43.5% | [3] -9.75% and 22.9% | [4] 5.7% and 17.4% | [5] -12.2% and 8.6% | [6] 25.8% and 3.55%

NC(N)=NCCCC1NC(=O)C(Cc2ccc(O)cc2)NC1=O (stereo unspecified)
inactive: [1] 15.3% and -3.3% | [2] 21.8% and -3.25% | [3] 48.9% and -4.85% | [4] -5.05% and -8.55% | [5] 38.2% and 3.55% | [6] 33.2% and -1.6%

NCCCNCCCCNCCCN
inactive: [1] 14.1% and -12.6% | [2] 30.6% and -27.4% | [3] 14.2% and -14.9% | [4] 8.5% and -10.2% | [5] 28% and -15.6% | [6] 19.6% and 3%

O=C(O)C(O)C(O)C(O)C(=O)CO (stereo unspecified)
inactive: [1] -2.25% and -13.1% | [2] -27.3% and -1.05% | [3] -4.9% and -10.4% | [4] -32.6% and -40.5% | [5] -16.9% and -42.5% | [6] -19.2% and 13.7%

Cc1cc(C)c(C(=O)C(C)C(c2ccccc2)c2ccc(Cl)cc2)c(C)c1 (stereo unspecified)
inactive: [1] -16.4% and -14.6% | [2] -19.2% and -5.7% | [3] -12.8% and -16.1% | [4] 17.8% and -2.55% | [5] -8.7% and -10.6% | [6] -15.2% and -2.45%

CC(O)C(O)C(O)C(O)CO (stereo unspecified)
inactive: [1] 17.1% and -19.8% | [2] -8.65% and -14.4% | [3] -15.2% and -4.65% | [4] 14.2% and -28.2% | [5] -18.9% and -5.9% | [6] 0.15% and -4.05%

Cc1ccc(S/C=C/C(=O)O)cc1
inactive: [1] -3% and 19.8% | [2] 18.5% and -0.1% | [3] 16.1% and 20.4% | [4] 7.7% and 19.2% | [5] -0.1% and -6.05% | [6] 20.6% and 5.45%
